# Measured values: the supplement of paper PMC8728848
# The entries come from a sample that favours the strongest signals as a whole.
# B1: GS7807F-bth-514-18-514 (Bacteroides thetaiotaomicron) (protein)
# chain: AGSCTGNFEEYNTNQFQIHEADPSTLMKSMIETIVNIQQNDSQMMDQMVGQLGGYLTCANVWSGTNFGTFNQSDAWNAGPWNTNFEKIYGNFFQIQEATNESGHYYAFARMIRAITMLRVADCYGPMPYSQVKKGNFYVAYDTEEQVYKNIMEDFASAANVLYNYYKDTNGNAPLASNDPVFSGNYANWARLANSMRLRVAIRISTAYPEMAKENAEAAASHEAGLIEANNDNAMMDCGSQTNPYQLAAVSWGDLRVNANIVDYMNGYGDPRMSKYFNHSTFTGHTQEYVGMRSGEDGFAKSDVAGYSIPAITGTSKLLVFCAAETAFLRAEGKLKNWSVGNKSAKEYYEEGIKLSMEQYGTTMPDNYLTNTEKPTVSHNNDPRGHAYTISNTVAVAWNDNNEEENLQRIITQKWIANYPLGLEAWAEYRRTGYPELYPCIDNLSPSGVDSKRGMRRLRFPYTEVQNNHSNYQQGVSYLKNGGPDNEATDLSWGKTN
# What was measured:
# Assay in all cases: glycan array binding signal (z-score within array); higher = stronger binding
# Settings in all cases: glycan notation: IUPAC condensed, linker removed
# [1] = target: Gal(b1-4)GlcNAc(b1-3)[Fuc(a1-3)GlcNAc(b1-6)]Gal(b1-4)Glc
# Procedure, shortened: (§1)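 Glycan array binding is given as a within-array Z-score, which can be read as non-binding when negative. The arrays, 3228 of them, came from the Consortium for Functional Glycomics database and were retained only where the protein sequence was available. Z-scores were averaged across arrays of the same protein sequence at different concentrations or buffers and across linkers.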
# [2] = target: Gal(b1-4)GlcNAc(b1-6)[Gal(b1-4)GlcNAc(b1-3)]GalNAc
# Procedure, shortened: as §1
# [3] = target: Gal3S(b1-4)Glc
# Procedure, shortened: as §1
# [4] = target: Gal3S(b1-4)[Fuc(a1-3)]Glc6S
# Procedure, shortened: as §1
# [5] = target: Gal6S(b1-4)GlcNAc
# Procedure, shortened: as §1
# [6] = target: GalNAc(a1-3)GalNAc
# Procedure, shortened: as §1
# [7] = target: GalNAc(b1-4)GlcNAc6S
# Procedure, shortened: as §1
# [8] = target: Glc(a1-6)Glc(a1-6)Glc(a1-6)Glc
# Procedure, shortened: as §1
# [9] = target: GlcA3S(b1-3)Gal(b1-4)GlcNAc(b1-2)Man
# Procedure, shortened: as §1
# [10] = target: GlcNAc(a1-4)Gal(b1-4)GlcNAc(b1-3)Gal(b1-4)Glc
# Procedure, shortened: as §1
# [11] = target: GlcNAc(b1-2)[GlcNAc(b1-6)]Man(a1-6)[GlcNAc(b1-2)Man(a1-3)]Man(b1-4)GlcNAc(b1-4)GlcNAc
# Procedure, shortened: as §1
# [12] = target: GlcNAc(b1-3)Gal(b1-4)GlcNAc(b1-3)Gal(b1-4)GlcNAc(b1-2)[GlcNAc(b1-3)Gal(b1-4)GlcNAc(b1-3)Gal(b1-4)GlcNAc(b1-6)]Man(a1-6)[GlcNAc(b1-3)Gal(b1-4)GlcNAc(b1-3)Gal(b1-4)GlcNAc(b1-2)Man(a1-3)]Man(b1-4)GlcNAc(b1-4)[Fuc(a1-6)]GlcNAc
# Procedure, shortened: as §1
# [13] = target: GlcNAc(b1-3)Gal(b1-4)GlcNAc(b1-3)Gal(b1-4)GlcNAc(b1-3)Gal(b1-4)GlcNAc(b1-2)Man(a1-3)[GlcNAc(b1-3)Gal(b1-4)GlcNAc(b1-3)Gal(b1-4)GlcNAc(b1-3)Gal(b1-4)GlcNAc(b1-2)Man(a1-6)]Man(b1-4)GlcNAc(b1-4)[Fuc(a1-6)]GlcNAc
# Procedure, shortened: as §1
# [14] = target: GlcNAc6S(b1-3)Gal(b1-4)GlcNAc
# Procedure, shortened: as §1
# [15] = target: Neu5Ac(a2-3)Gal(b1-3)GlcNAc(b1-3)Gal(b1-3)GlcNAc
# Procedure, shortened: as §1
# [16] = target: Neu5Ac(a2-3)Gal(b1-3)GlcNAc(b1-3)Gal(b1-4)GlcNAc
# Procedure, shortened: as §1
# [17] = target: Neu5Ac(a2-3)Gal(b1-3)GlcNAc6S
# Procedure, shortened: as §1
# [18] = target: Neu5Ac(a2-3)Gal(b1-3)[Fuc(a1-4)]GlcNAc(b1-3)Gal(b1-4)[Fuc(a1-3)]GlcNAc
# Procedure, shortened: as §1
# [19] = target: Neu5Ac(a2-3)[GalNAc(b1-4)]Gal(b1-4)Glc
# Procedure, shortened: as §1
# [20] = target: Neu5Ac(a2-6)Gal(b1-4)GlcNAc(b1-2)Man(a1-6)Man(b1-4)GlcNAc(b1-4)GlcNAc
# Procedure, shortened: as §1
# [21] = target: Neu5Ac(a2-6)Gal(b1-4)GlcNAc(b1-2)Man(a1-6)[Gal(b1-4)GlcNAc(b1-2)Man(a1-3)]Man(b1-4)GlcNAc(b1-4)GlcNAc
# Procedure, shortened: as §1
# [22] = target: Neu5Ac(a2-6)Gal(b1-4)GlcNAc(b1-2)[Neu5Ac(a2-6)Gal(b1-4)GlcNAc(b1-4)]Man(a1-3)[GlcNAc(b1-4)][Neu5Ac(a2-6)Gal(b1-4)GlcNAc(b1-2)[Neu5Ac(a2-6)Gal(b1-4)GlcNAc(b1-6)]Man(a1-6)]Man(b1-4)GlcNAc(b1-4)GlcNAc
# Procedure, shortened: as §1
# [23] = target: Neu5Ac(a2-6)GalNAc(b1-4)GlcNAc
# Procedure, shortened: as §1
# [24] = target: Neu5Ac(a2-8)Neu5Ac(a2-3)[GalNAc(b1-4)]Gal(b1-4)Glc
# Procedure, shortened: as §1
# [25] = target: Neu5Ac(a2-8)Neu5Ac(a2-8)Neu5Ac(a2-3)Gal(b1-4)Glc
# Procedure, shortened: as §1
# [26] = target: Neu5Gc(a2-3)Gal(b1-4)GlcNAc(b1-3)Gal(b1-4)GlcNAc(b1-2)Man(a1-3)[Neu5Gc(a2-3)Gal(b1-4)GlcNAc(b1-3)Gal(b1-4)GlcNAc(b1-2)Man(a1-6)]Man(b1-4)GlcNAc(b1-4)GlcNAc
# Procedure, shortened: as §1
binder,measurement,setting,value
B1,glycan array binding signal (z-score),[1],1.53
same,glycan array binding signal (z-score),[2],0.25
same,glycan array binding signal (z-score),[3],0.164
same,glycan array binding signal (z-score),[4],3.48
same,glycan array binding signal (z-score),[5],0.547
same,glycan array binding signal (z-score),[6],0.13
same,glycan array binding signal (z-score),[7],0.521
same,glycan array binding signal (z-score),[8],-0.652
same,glycan array binding signal (z-score),[9],-0.771
same,glycan array binding signal (z-score),[10],-0.587
same,glycan array binding signal (z-score),[11],-0.73
same,glycan array binding signal (z-score),[12],0.581
same,glycan array binding signal (z-score),[13],3.26
same,glycan array binding signal (z-score),[14],1.06
same,glycan array binding signal (z-score),[15],-0.891
same,glycan array binding signal (z-score),[16],-0.842
same,glycan array binding signal (z-score),[17],-0.491
same,glycan array binding signal (z-score),[18],0.124
same,glycan array binding signal (z-score),[19],-0.409
same,glycan array binding signal (z-score),[20],3.88
same,glycan array binding signal (z-score),[21],3.49
same,glycan array binding signal (z-score),[22],0.039
same,glycan array binding signal (z-score),[23],-0.875
same,glycan array binding signal (z-score),[24],3.32
same,glycan array binding signal (z-score),[25],-0.82
same,glycan array binding signal (z-score),[26],-0.775
